Measured values from PubChem BioAssay AID504832 (National Center for Advancing Translational Sciences (NCATS), 2011).
Out of some 310,000 compounds screened, about 18,000 (5.8%) were called active. Where a call stands in place of a potency, no number is given. Roughly 22% stayed inconclusive and do not appear here. The sample as a whole holds a higher share of actives than the screen did. Unmarked numbers belong to inactive results. Calls come from the whole dose curve; as a rule, active = well fitted inhibition curve with a large enough effect; inconclusive = small, poorly fitted or top-dose-only effect, or another doubt; inactive = no such curve, though single readings can be large or run the other way.

assay: Primary qHTS for delayed death inhibitors of the malarial parasite plastid, 48 hour incubation; conditions: P. falciparum luciferase growth in erythrocytes; series mostly up to 28.7 µM
How it was run: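 First compound was added to culture medium, then infected red cells at 0.1% parasitemia and 2% hematocrit (final). After incubation at 37 C under 5% CO2, luciferase detection reagent was dispensed and light output recorded.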
Potency is the fitted concentration of half-maximal effect.

SMILES	Potency	activity change, negative = inhibition
COc1ccc(CCNC(=S)N2CCN(S(=O)(=O)c3ccc(Cl)cc3)CC2)cc1	inactive	–
Cc1ccc(CCN2CC(C(=O)NCCc3ccccc3)CC2=O)cc1 (stereo not drawn)	inactive	–
CC(CCc1ccccc1)NCC(O)c1cccc([N+](=O)[O-])c1 (stereo not drawn)	0.233 µM (active)	–
Cc1ccc(-c2nc(-c3ccncc3)no2)c(C)c1	inactive	–
O=C(CSc1nnnn1-c1ccc(O)cc1)c1ccc(F)cc1	inactive	–
CSc1ccc(S(=O)(=O)NCC(=O)OCC(=O)NC2(C#N)CCCCC2)cc1[N+](=O)[O-]	inactive	–
CC(C)C(=O)NCC(c1cccs1)S(=O)(=O)c1ccc(F)cc1 (stereo not drawn)	inactive	–
CCn1cc(CN2CCC(n3nccc3NC(=O)CCCc3ccccc3)CC2)c(C)n1	inactive	–
COC(=O)c1c(NC(=O)C2CC(C)=C(C)CC2C(=O)O)sc2c1CCCCC2 (stereo not drawn)	inactive	–
CCCCCc1c(C)nc(N2CCN(Cc3ccc4c(c3)OCO4)CC2)[nH]c1=O	inactive	–
O=C(CCN1C(=O)[C@@H]2Cc3ccccc3CN2C1=O)NCc1ccccc1	inactive	–
COc1ccc(OCC(=O)Nc2cc(C)c(Cl)cc2OC)c([N+](=O)[O-])c1	inactive	–
COc1ccc(C(=O)CCC(=O)Nc2cccnc2)c(OC)c1	inactive	–
CCC(=O)OCCNc1nc(-c2ccccc2)nc2ccccc12	inactive	–
O=C1c2ccccc2NC(c2ccc(-c3cccc(Cl)c3)o2)N1O (stereo not drawn)	inactive	–
CCc1cccc(CC)c1NC(=S)NCc1ccc2[nH]c(C)cc2c1	4.65 µM (active)	–
COc1cc(OC)cc(-c2c(-c3cccs3)c3cc(-c4ccc(OC)cc4F)ccc3n2C)c1	13.1 µM (active)	–
CC(=O)N1CCSc2ccc(S(=O)(=O)N3CCC(C)CC3)cc21	inactive	–
Cc1cc(Nc2ccc(C(=O)N3CCCCC3)cc2)c2cccc(C)c2n1	inactive	–
Cc1ccc(CNC(=O)[C@@H](NC(=O)Cc2ccccc2)C(C)C)cc1	inactive	–
COc1ccc(OCC(=O)NCCS(=O)(=O)N2CCN(c3ccc(F)cc3)CC2)cc1	inactive	–

SMILES	Potency	activity change, negative = inhibition
O=C1NC(c2cccc(Cl)c2)Nc2ccccc21 (stereo not drawn)	inactive	–
O=C1NNC(c2ccccc2)=N/C1=C\c1ccc(Cl)cc1	6.57 µM (active)	–
CCCS(=O)(=O)N1CCN=C1SCc1cccc(F)c1	inactive	–
CCOCCOC(=O)C1=C(C)NC(=O)NC1c1ccc2c(c1)OCO2 (stereo not drawn)	inactive	–
CC1C(=O)C(C)C(c2ccc(O)cc2)NC1c1ccc(O)cc1 (stereo not drawn)	6.57 µM (active)	–
N#C/C(=C\C1=C(N2CCOCC2)C(=C\c2ccccc2)/CC1)C(=O)Nc1ccccc1F	inactive	–
Cc1ccccc1NC(=O)c1ccccc1NS(=O)(=O)c1cccc2cccnc12	inactive	–
COC(=O)c1ccc(S(=O)(=O)N2CCc3ccccc3C2)cc1	inactive	–
COc1ccc(-c2csc(Nc3ccc(O)cc3)n2)cc1	inactive	–
CC1Sc2ccc(S(=O)(=O)CCC(=O)NCc3ccccc3Cl)cc2NC1=O (stereo not drawn)	inactive	–
CCC1C(=O)NCCN1C(=O)c1ccc2nc(Cc3ccc(OC)cc3)oc2c1 (stereo not drawn)	inactive	–
COc1ccc(S(=O)(=O)N2CCN(C(=S)NCC3CCCO3)CC2)cc1OC (stereo not drawn)	1.85 µM (active)	–
CCOc1ccc(NC(=O)CN(C)C(=O)c2c(C)noc2C)cc1OCC	inactive	–
CO[C@H]1[C@@H]2C=CO[C@@H](O[C@H]3O[C@@H](CO)[C@H](O)[C@@H](O)[C@@H]3O)[C@@H]2[C@@]2(CO)O[C@@H]12	inactive	–
N#C/C(=C(/O)Cc1cccc2ccccc12)c1nc2ccccc2s1	inactive	–
COc1ccc(CCNC(=O)c2c(C)nn(-c3ccccc3)c2Cl)cc1	inactive	–
CC1(C)CC(=O)CC2(C1)NCC(c1ccccc1Cl)c1c2[nH]c2ccccc12 (stereo not drawn)	10.4 µM (active)	–
Cc1cccc(Cn2c(N3CCN(c4ccccc4)CC3)nc3c2c(=O)n(C)c(=O)n3C)c1	inactive	–
CC(C)c1ccc(OCC(O)CN2CCN(c3ccccn3)CC2)cc1 (stereo not drawn)	inactive	–
CCOc1ccc(NS(=O)(=O)c2ccc(C(=O)NCC(c3ccccc3OC)N3CCCC3)cc2)cc1 (stereo not drawn)	10.4 µM (active)	–
Cc1cc(NC(=O)COc2ccc([N+](=O)[O-])cc2)no1	inactive	–

SMILES	Potency	activity change, negative = inhibition
O=C(CN1CCCCCC1)Nc1c(Cl)cc(Cl)cc1Cl	inactive	–
CC(C)CN(C(=O)Cn1c(=O)cnc2ccccc21)C1CCS(=O)(=O)C1 (stereo not drawn)	inactive	–
CCCC(=O)Nc1nnc(-c2ccccc2)o1	inactive	–
COc1ccc(Nc2ncc(C(=O)N3CCN(c4ccccc4OC)CC3)c3ccccc23)cc1	11.7 µM (active)	–
Cc1ccc(C)c(OCC(=O)NNC(=O)C2CCC2)c1	inactive	–
COCCn1c(C)cc(C(=O)CSc2nnc(C3CC3)n2C2CC2)c1C	inactive	–
COc1ccc(C(=O)NNc2cc(C)nc(NNC(=O)c3ccc(OC)cc3)n2)cc1	inactive	–
COc1ccc(C2=NN(C(=O)c3ccccc3C(=O)O)C(c3ccccc3O)C2)cc1 (stereo not drawn)	inactive	–
Cc1cc(NC(=O)CSCc2ccccc2C)no1	inactive	–
COc1ccc(C)cc1N(CC(=O)N1CCCC1)S(=O)(=O)c1ccccc1	inactive	–
CCN(CC)C(=O)CC(c1ccc2c(c1)OCO2)c1c(OC)cc(OC)c2c(-c3ccccc3)cc(=O)oc12 (stereo not drawn)	11.7 µM (active)	–
CC(C)n1ncc2c(C(=O)NCc3ccccc3CN(C)C)cc(C3CC3)nc21	11.7 µM (active)	–
COc1ccccc1NC(=O)C1=C(C)Nc2nnnn2C1c1cccc(Br)c1 (stereo not drawn)	inactive	–
CC1CCN(C(=O)c2ccc3c(=O)n4c(nc3c2)CCCCC4)CC1	inactive	–
CC(C)(C)OC(=O)N1CCC(C(=O)NNC(=O)c2ccc(Cl)cc2Cl)CC1	inactive	–
CC(=O)c1nn(-c2cccc(C(F)(F)F)c2)c(=O)[nH]c1=O	inactive	–
CC(=O)c1ccc(NC(=O)N[C@@H](Cc2ccccc2)C(=O)O)cc1	inactive	–
Cc1ccc(CN2CCCC(C(=O)c3ccc4c(c3)OCO4)C2)cc1C (stereo not drawn)	inactive	–
Nc1nc(SCC(=O)Nc2cc(C(F)(F)F)ccc2Cl)[nH]c(=O)c1NC(=O)c1ccco1	inactive	–
N#Cc1ccc(C(c2ccc(C#N)cc2)n2cncn2)cc1	–	-10.5% [at 12.8 µM]
Cn1cccc1-c1nc2ccccc2n1C	inactive	–
